# In the library only some 2.8% were active in any assay of this set; here they are far more common.
# PI5P4K alpha inh: blocks human PI5P4K alpha kinase activity; P48426; PI5P4Kalpha enzyme, ADP-Glo luminescence, 60 min; hits give low values; max response, %; 1.2% of 330,000 active; AID 652105; active = max response of -50% or lower; inconclusive = between -30% and -50%; inactive = -30% or higher; note: value at the top dose of about 77 µM; % is set by controls: 0 for no effect and ±100 for the full control effect
#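 Enzyme plus substrate dispensed, test compounds pinned in, then ATP (5 microM final) added. After 60 min at RT, ADP-Glo reagent 1 for 45 min and reagent 2 for 30 min preceded luminescence imaging.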
# Pol beta inh: inhibitors of human DNA polymerase beta | Potency, µM (doses to about 114 µM), without a hit: at the highest dose activity change, negative = inhibition, actives largely listed as inhibitors | 1.3% of 340,000 active | P06746 | AID 485314 | Pol beta primer extension/strand displacement, fluorescence kinetic; note: potency is the fitted concentration of half-maximal effect; % is set by controls: 0 for no effect and ±100 for the full control effect
#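 Kinetic readout of DNA synthesis with strand displacement by Pol beta. Compound and 10 nM enzyme sit 15 min at room temperature; 50 nM substrate starts the reaction, read immediately and at 10 min.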
# Pol eta inh-1: inhibitors of human DNA polymerase eta | Q9Y253 | recombinant Pol eta, fluorescent DNA replication assay | Potency, µM (doses to about 114 µM), inactives show at the highest dose activity change, negative = inhibition, usual class: inhibitors | 1.2% of 390,000 active; note: potency is the fitted concentration of half-maximal effect; % is set by controls: 0 for no effect and ±100 for the full control effect
#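 Fluorescent replication assay: 50 nM final substrate added after a 15 min room-temperature compound preincubation with 10 nM enzyme. Signal taken at 0 min and again at 10 min.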
# WRN helicase inh-1: blocks human WRN helicase; Q14191; 0.46% of 360,000 active; AID 651768; Potency, µM (series often up to 114 µM), without a hit: top-dose activity change, negative = inhibition, hits mostly inhibitors; WRN helicase unwinding, fluorescent forked duplex, kinetic; note: potency is the fitted concentration of half-maximal effect; % is set by controls: 0 for no effect and ±100 for the full control effect; nearly all actives have a fitted effect of over 55% in size
#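 Kinetic red-fluorescence monitoring (525/598 nm) tracks WRN helicase activity after 100 nM fluorophore-quencher forked duplex and 2 mM ATP are added to 20 nM enzyme pretreated 15 min at room temperature with compound.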
# Pol kappa inh-1: blocks human DNA polymerase kappa activity; 0.53% of 400,000 active; purified Pol kappa, fluorescent DNA synthesis assay, 10 min; Q9UBT6; Potency, µM (top dose mostly 107 µM), for inactives: at the top dose activity, negative = inhibition, actives largely listed as inhibitors; note: potency is the fitted concentration of half-maximal effect; % is set by controls: 0 for no effect and ±100 for the full control effect
#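 Here, compound and 10 nM enzyme are combined for 15 min at room temperature; adding 50 nM substrate (final) starts DNA synthesis, tracked by fluorescence at 0 and 10 min against buffer-only wells.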
# POLI inh: DNA polymerase iota (human) inhibition; 1% of 390,000 active; Potency, µM (highest dose often 115 µM), inactives show at the highest dose activity, negative = inhibition, actives largely listed as inhibitors; Pol iota fluorescent replication assay, 10 min; AID 588590; Q9UNA4; note: potency is the fitted concentration of half-maximal effect
#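 Pol iota at 10 nM preincubated 15 min with compounds at room temperature; reaction started with fluorescent substrate, 50 nM final. Fluorescence read kinetically at 0 and 10 min; buffer-only wells as negative control.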
# BAZ2B inh: inhibits human BAZ2B bromodomain, hit validation; shares compounds with Pol kappa inh-1; AlphaScreen BAZ2B / biotin-H3K14Ac peptide displacement; Potency, µM, usual class: inhibitors; 100% of 25 active; AID 588809; calls by dose curve
# BAZ2B bead ctr: counter-screen for BAZ2B inhibitors: AlphaScreen signal interference; shares compounds with Pol kappa inh-1; AlphaScreen biotin-His6 peptide bead counterscreen, signal decrease; Potency, µM (titrated, usually from 57.1 µM), without a hit: at the top dose activity change, negative = inhibition, usual class: inhibitors; 25 tested, under 10 active; AID 588859;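 active = clear concentration-dependent signal drop in the bead assay lacking the target, so a primary-screen artifact; inconclusive = weak, partial or single-dose response; inactive = no response, so a real primary hit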
# TbPGK inh: validation of Trypanosoma brucei phosphoglycerate kinase inhibitors. shares compounds with Pol kappa inh-1. TbPGK coupled GAPDH assay, Kinase-Glo luminescence. Potency, µM (doses to about 57.5 µM), for inactives: at the highest dose activity change, negative = inhibition, most hits filed as inhibitors. 79% of 500 active. AID 686980; note: potency is the fitted concentration of half-maximal effect; % is set by controls: 0 for no effect and ±100 for the full control effect; nearly all actives have a fitted effect of over 65% in size
# POLI cherry-pick: Human Pol iota inhibitor confirmatory assay; shares compounds with Pol kappa inh-1; Pol iota primer extension, TAMRA/BHQ fluorescence; Potency, µM, usual class: inhibitors; 77% of 1,500 active; AID 720496; note: potency is the fitted concentration of half-maximal effect
# GALK confirm: galactokinase (human) inhibition, confirmation; shares compounds with Pol eta inh-1; purified GALK, Kinase-Glo ATP depletion luminescence; Potency, µM (titrated, usually from 115 µM), for inactives: at the highest dose activity, negative = inhibition, hits mostly inhibitors; 70% of 150 active
# GALK redox cs: generates H2O2 by redox cycling, flagging GALK artifacts. shares compounds with Pol eta inh-1. Phenol red-HRP H2O2 redox cycling, absorbance 600 nm. Potency, µM (top dose mostly 115 µM), for the others: at the highest dose activity change, negative = H2O2 signal, actives largely listed as inhibitors. 40% of 150 active. AID 2035
# HEK293 viability: HEK-293 cytotoxicity, GALK inhibitor secondary; HEK-293 viability, ATP luminescence (CellTiter-Glo), 24/48 h; Potency, µM (titrated, usually from 46.1 µM), for the others: at the highest dose activity change, negative = cytotoxicity, actives largely listed as inhibitors; 10% of 170 active; shares compounds with Pol eta inh-1; note: potency is the fitted concentration of half-maximal effect; % is set by controls: 0 for no effect and ±100 for the full control effect
# Pol kappa inh-2: Pol kappa (human) inhibition, cherry-pick confirmation; shares compounds with Pol eta inh-1; purified Pol-kappa, fluorescent strand-displacement substrate; Potency, µM, usual class: inhibitors; 76% of 920 active; AID 720501; note: potency is the fitted concentration of half-maximal effect
# Pol eta inh-2: confirmation of human DNA polymerase eta inhibitors. AID 720502. Potency, µM, usual class: inhibitors. Pol eta primer extension, TAMRA/BHQ fluorescence, 10 min. 64% of 2,600 active. shares compounds with Pol eta inh-1; note: potency is the fitted concentration of half-maximal effect
# WRN helicase inh-2: WRN helicase inhibition, cherry-pick retest; shares compounds with WRN helicase inh-1; WRN helicase DNA unwinding, fluorescence kinetic; Potency, µM (doses to about 57.1 µM), inactives show top-dose activity, negative = inhibition, hits mostly inhibitors; 63% of 610 active; note: potency is the fitted concentration of half-maximal effect; nearly all actives have a fitted effect of over 65% in size
# TO DNA binding: DNA binding via thiazole orange displacement | 10% of 610 active | AID 720499 | Potency, µM (top dose mostly 57.1 µM), for inactives: at the top dose activity change, negative = inhibition, most hits filed as inhibitors | shares compounds with WRN helicase inh-1 | thiazole orange DNA binding displacement, fluorescence;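 note: drop in dye fluorescence marks compound binding to DNA; potency is the fitted concentration of half-maximal effect; % is set by controls: 0 for no effect and ±100 for the full control effect; nearly all actives have a fitted effect of over 60% in size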
# BLM helicase inh: blocks human BLM helicase in WRN counterscreen; Potency, µM (series often up to 57.1 µM), without a hit: top-dose activity change, negative = inhibition, usual class: inhibitors; shares compounds with WRN helicase inh-1; 60% of 610 active; Recombinant BLM helicase DNA unwinding, red fluorescence; AID 720503; note: potency is the fitted concentration of half-maximal effect; nearly all actives have a fitted effect of over 60% in size
# ADP-Glo counter: interferes with ADP-Glo detection without enzyme present. shares compounds with PI5P4K alpha inh. ADP-Glo detection counter-screen, luciferase luminescence, no enzyme. Potency, µM (top dose mostly 76.9 µM), inactives show at the top dose activity change, negative = inhibition, actives largely listed as inhibitors. 1,100 tested, under 10 active
# * = called active by the depositor; u = inconclusive; x = no result given; [ ] = remark or other dose. Unless noted, calls come from the whole dose curve; as a rule, active = well fitted curve in the direction sought with a large enough effect; inconclusive = small, poorly fitted or top-dose-only effect, or another doubt; inactive = no such curve, though single readings can be large; an effect the other way counts as inactive or inconclusive.
SMILES,PI5P4K alpha inh,Pol beta inh,Pol eta inh-1,WRN helicase inh-1,Pol kappa inh-1,POLI inh,Pol eta inh-2,others
CCCCN1C(=O)/C(=C/C=C/c2ccco2)C(=O)NC1=S,-85*,3.5µM*,3.5µM*,2.7µM*,18µM*,28µM*,17*,TbPGK inh=13µM*;POLI cherry-pick=24*;WRN helicase inh-2=12µM*;TO DNA binding=83%;BLM helicase inh=6.8µM*
COc1ccc(OC)c(NC(=O)COC(=O)c2cc3c(s2)CCC3)c1,-83*,7.9µM*,10µM*,24µM*,13µM*,3.5µM*,15*,BAZ2B inh=22*;BAZ2B bead ctr=u;TbPGK inh=4.6µM*;POLI cherry-pick=9.5*;WRN helicase inh-2=17µM*;TO DNA binding=u;BLM helicase inh=3µM*;ADP-Glo counter=-1%
C[C@@]12CCC(=O)C[C@@H]1CC[C@@H]1[C@@H]2CC[C@]2(C)C(=O)CC[C@@H]12,x,x,x,x,-6%[60.1 µM],x,x,
CCOC(=O)[C@]12Cc3cc(Cl)ccc3[C@H]1N(C1CCCCC1)C(=O)c1ccccc12,-10,x,x,-11%,x,x,x,
Cc1cc2c(C(C)C)c(O)c(O)c(C=O)c2c(O)c1-c1c(C)cc2c(C(C)C)c(O)c(O)c(C=O)c2c1O,x,0.56µM*,x,x,11µM*,2.5µM*,x,GALK confirm=24µM*;GALK redox cs=-9%;HEK293 viability=6%
CC([C@H](O)c1ccccc1)N(C)C (some centres undefined),x,x,x,x,7%[19.4 µM],x,x,
Cc1cc(C)cc(-n2c(/C=C/c3cccc(F)c3)nc3ccccc3c2=O)c1,x,3%,-17%,x,-8%[60.1 µM],17%,x,
Cc1noc(C)c1C(=O)N1CCC2(CCCN(CC(C)C)C2)CC1,x,x,x,x,0%[60.1 µM],x,x,
COc1ccc(N2C(=O)NC(=O)/C(=C/c3ccc4c(c3)Cc3ccccc3-4)C2=O)cc1,x,7%,x,x,x,x,x,
CCC(C)N1C(=O)/C(=C/c2ccc3c(c2)CCN3CCCCl)C(=O)NC1=S (centres undefined),-67*,16µM*,16µM*,-16%[11.6 µM],u,u,76*,Pol kappa inh-2=84*
C=C(C)C(=O)Nc1cccc(C2=NOC3(C2)C[C@@H](C(N)=O)N(C(=O)/C(C)=C/C)C3)c1 (some centres undefined),u,1.4µM*,2.5µM*,u,20µM*,35µM*,6.7*,BAZ2B inh=4*;BAZ2B bead ctr=-10%;TbPGK inh=u;POLI cherry-pick=30*;Pol kappa inh-2=8.4*
O=c1c2ccccc2nc(CSc2ncnc3nc[nH]c23)n1-c1ccccc1,x,-26%,6%,-4%,-21%,18%,x,
O=C1NC(=O)N(Cc2ccc(F)cc2)C(=O)/C1=C\C=C\c1ccco1,-75*,u,20µM*,35µM*,u,14µM*,30*,POLI cherry-pick=u;WRN helicase inh-2=7.6µM*;TO DNA binding=-12%;BLM helicase inh=4.3µM*
O=C1NC(=O)N(Cc2ccccc2)C(=O)/C1=C\c1ccco1,-86*,25µM*,20µM*,32µM*,28µM*,u,34*,POLI cherry-pick=u
COCCCn1c(N)c(C(=O)NCc2ccco2)c2nc3ccccc3nc21,-7,-35%,-13%,0%,-10%,83%,x,GALK confirm=u;GALK redox cs=-4%;HEK293 viability=u
CN1C[C@H](C(=O)N[C@]2(C)O[C@@]3(O)C4CCCN4C(=O)[C@H](Cc4ccccc4)N3C2=O)C[C@@H]2c3cccc4[nH]cc(c34)C[C@H]21 (some centres undefined),x,12%[57.1 µM],-8%[57.1 µM],x,-11%[19.4 µM],-1%[58.9 µM],x,
NN=C1C(Cl)=C(Cl)C(Cl)=C1Cl,-30,x,u,-20%[11.6 µM],x,x,u,POLI cherry-pick=67*;Pol kappa inh-2=u
